# Results reported in PubChem BioAssay (Tox21).
# “And” between values parts separate entries of the source, which are not always exact repeats. Equal values may be shown once. Results filed as inconclusive are left out. Where a call stands in place of a potency, no number is given. A number with no mark means an inactive call. The source made the active and inactive calls. Calls come from the whole dose curve; as a rule, active = well fitted inhibition curve with a large enough effect in the signal ratio in the repeat runs (not every such curve was filed as active); inconclusive = weak or mixed curves, or effect the other way; inactive = no such curve, though single readings can be large or run the other way; the % refers to the signal ratio.
# Molecular target: Peroxisome proliferator-activated receptor delta (Homo sapiens) (UniProt Q03181)
# Test: qHTS assay to identify small molecule antagonists of the peroxisome proliferator-activated receptor delta (PPARd) signaling pathway (AID 743215);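 note: cells stimulated with agonist L165041 at 300 nM final during compound exposure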
# Conditions: HEK293H PPARd-UAS-bla, beta-lactamase FRET ratio, antagonist, 17 h; series mostly up to 62 µM; ratio activity, negative = inhibition: at the top concentration
# Description: U.S. Tox21 Program National Center for Advancing Translational Sciences [NCATS] NIH Chemical Genomics Center [NCGC] U.S. Environmental Protection Agency [EPA] National Institutes of Environmental Health Sciences [NIEHS] National Toxicology Program [NTP] U.S. Food and Drug Administration [FDA] Tox21 Assay Overview: The peroxisome proliferator-activated receptors (PPARs) are lipid-activated transcription factors of the nuclear receptor superfamily with three distinct subtypes namely PPAR alpha, PPAR delta (PPARd) and PPAR gamma. All these subtypes heterodimerizes with Retinoid X receptor (RXR) and have different physiological functions. […] To identify the compounds that inhibit PPAR-delta signaling, GeneBLAzer PPAR delta UAS-bla HEK293H cell line (Invitrogen, Carlsbad, CA, USA) containing a beta-lactamase reporter gene under the control of an Upstream Activator Sequence (UAS) was used to screen the Tox21 compound library.
# Tox21 Assay Protocol Summary: PPARd-bla cells were dispensed at 3000 cells/5uL/well in 1536-well black wall/clear bottom plates using a Multidrop Combi (Thermo Fisher Scientific, Waltham, MA) dispenser. After the assay plates were incubated at 37 C and 5% CO2 for 5 h, 23 nL of compounds dissolved in DMSO, positive controls or DMSO only was transferred to the assay plate by a Pintool station (Kalypsys, San Diego, CA), followed by addition of 1ul L165041 (300 nM, final concentration in the wells). The assay plates were incubated at 37 C for 17 h, and then 1 uL of LiveBLAzerTM B/G FRET substrate was added using a Bioraptr Flying Reagent Dispenser (FRD) workstation (Beckman Coulter, Indianapolis, IN, USA). The assay plates were incubated at room temperature for 2 h and fluorescence intensity was measured by an Envision plate reader (PerkinElmer, Shelton, CT).
# Potency is the fitted concentration of half-maximal effect.
# Peroxisome proliferator-activated receptor delta (Homo sapiens), sequence (Q03181 whole entry, looked up): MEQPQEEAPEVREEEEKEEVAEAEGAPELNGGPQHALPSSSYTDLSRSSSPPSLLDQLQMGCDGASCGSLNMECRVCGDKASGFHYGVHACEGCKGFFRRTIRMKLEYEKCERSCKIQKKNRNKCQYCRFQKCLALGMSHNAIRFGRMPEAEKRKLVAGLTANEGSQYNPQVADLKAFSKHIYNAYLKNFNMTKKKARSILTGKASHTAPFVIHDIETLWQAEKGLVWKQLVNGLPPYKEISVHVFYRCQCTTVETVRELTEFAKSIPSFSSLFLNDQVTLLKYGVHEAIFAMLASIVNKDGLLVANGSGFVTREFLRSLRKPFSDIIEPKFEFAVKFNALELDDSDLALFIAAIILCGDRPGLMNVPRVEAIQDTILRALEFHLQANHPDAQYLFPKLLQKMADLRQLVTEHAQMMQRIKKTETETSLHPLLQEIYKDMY
Compound,"ratio activity, negative = inhibition [%]",Potency
O=NN1CCOCC1,4.43,–
O=C1CCCO1,–,inactive
CCN(CC)C(=O)C(C)Oc1cccc2ccccc12 (stereo not given),–,inactive
CC[n+]1c(-c2ccccc2)c2cc(N)ccc2c2ccc(N)cc21,–,24.4 µM (active) and 23.7 µM (active)
c1ccc(C2CO2)cc1 (stereo not given),–,inactive
Brc1ccc(Br)cc1,5.29,–
COC(=O)Nc1nc2ccccc2[nH]1,-14.8,–
O=C1Nc2ccc(Cl)cc2C(c2ccccc2)=NC1O (stereo not given),–,inactive
CCCCOCC1CO1 (stereo not given),–,inactive
Clc1cccc(Cl)c1,–,inactive
O=C(O)c1nn(Cc2ccc(Cl)cc2Cl)c2ccccc12,–,inactive
N#CCCCCC#N,–,inactive
c1ccc2c(c1)Nc1ccccc1S2,-3.83,–
O=P(OCCCl)(OCCCl)OCCCl,–,inactive
CCOP(=S)(OCC)SCSC(C)(C)C,–,inactive
CC(C)(C#N)N=NC(C)(C)C#N,-11.6,–
Oc1ccc(Cl)cc1Cl,–,inactive
CCNc1nc(Cl)nc(NC(C)(C)C#N)n1,5.56,–
Clc1ccccc1-c1nnc(-c2ccccc2Cl)nn1,–,inactive
Oc1ccc(Cl)cc1Cc1ccccc1,–,inactive

Compound,"ratio activity, negative = inhibition [%]",Potency
CN(C)P(=O)(N(C)C)N(C)C,–,inactive
CCCCCCCCCCCCCl,0.821,–
COP(=O)(NC(C)=O)SC (stereo not given),–,inactive
Cc1cc(Cl)ccc1N=CN(C)C,–,inactive
CC(C)CON=O,–,inactive
C[N+](C)(C)CC(=O)[O-],–,inactive
ClC(Cl)(Cl)c1ccccc1,–,inactive
N#Cc1cccnc1,–,inactive
C=CC(=O)OCC(CC)(COC(=O)C=C)COC(=O)C=C,–,12.6 µM (active)
Cc1ccc([N+](=O)[O-])cc1,–,inactive
CCOP(=S)(OCC)OP(=S)(OCC)OCC,–,inactive
Cc1cccc(N=Nc2ccc(N(C)C)cc2)c1,-11.8,–
ClC(Cl)=C(Cl)C(Cl)=C(Cl)Cl,–,inactive
Cn1c(-c2ccccc2)cc(-c2ccccc2)[n+]1C,–,inactive
C=C(C)C#N,–,inactive
OC(c1ccc(Cl)cc1)(c1cncnc1)c1ccccc1Cl (stereo not given),–,inactive
COP(=S)(OC)Oc1ccc(Sc2ccc(OP(=S)(OC)OC)cc2)cc1,-19.7,–
CC1(C)C(C(=O)OC(C#N)c2cccc(Oc3ccccc3)c2)C1(C)C (stereo not given),–,inactive
ClC(Cl)(Cl)Br,–,inactive
N#CC(c1ccccc1)c1ccccc1,–,inactive
